These results are taken from PubChem BioAssay (NCI).

This is part of a sample that, as a whole, favours compounds with a hit. Of some 83,000 tested, about 20% had one in any assay.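 Values shown are percent growth following 48 h exposure of cells in 96-well plates to a single concentration of compound; below 10 was considered active.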 Unmarked numbers belong to inactive results. The source made the active and inactive calls.

Test systems include DU-145 prostate; K-562 leukemia; MALME-3M melanoma; MDA-MB-231 breast; RXF 393 renal; SF-268 CNS; SF-539 CNS; UACC-257 melanoma; M14 melanoma; SF-295 CNS.
What all share (test): NCI-60 one-dose screen, 48 h (100 = growth as untreated, 0 = no growth, -100 = all killed)
What all share (conditions): 10 µM unless noted

As to `COc1cc(/C=C\c2cc(OC)c(OC)c(OC)c2)cc(N/C=C\C(=O)c2cc(OC)c(OC)c(OC)c2)c1OC`, the growth in the experiment on DU-145 prostate is 27.2%; with K-562 leukemia it was 16.2%; with MALME-3M melanoma it was 25.9%; with MDA-MB-231 breast it was 42.7%; in the experiment on RXF 393 renal it was 17.4%; in the experiment on SF-268 CNS it was 41.1%. In addition, the growth in the experiment on SF-539 CNS is -9.74% (active); with UACC-257 melanoma it was 68.1%; in the experiment with M14 melanoma it was 2.89% (active).

For `Clc1ccc2nnnn2n1`, the growth in the experiment on DU-145 prostate is 3.28% (active); in the experiment with K-562 leukemia, -11.3% (active); in the experiment with MALME-3M melanoma, 66.2%; with MDA-MB-231 breast, 36.8%; in the experiment on SF-268 CNS it was 25%; in the experiment with SF-295 CNS, 67.7%. The values for the growth in the experiment with SF-539 CNS, in the experiment on UACC-257 melanoma and with M14 melanoma were 47%, 41.1% and 37.7%, respectively.

On to `CCC1(C(C)C)C(=O)NC(=S)NC1=O`, for which the growth is 115% in the experiment with DU-145 prostate; 107% in the experiment on K-562 leukemia; 111% with MALME-3M melanoma; 114% with MDA-MB-231 breast; 94.8% in the experiment on RXF 393 renal; 96.1% with SF-268 CNS. Also, the values for the growth with SF-539 CNS, in the experiment on UACC-257 melanoma and in the experiment with M14 melanoma were 94.3%, 92.2% and 106%, respectively.

`O=[N+]([O-])c1ccc(OP(=O)(CCl)N(CCCl)CCCl)cc1` (stereo not given): the growth is 110% in the experiment on DU-145 prostate; 97.1% in the experiment with K-562 leukemia; 109% in the experiment with MALME-3M melanoma; 124% with MDA-MB-231 breast; 101% in the experiment on RXF 393 renal; 104% in the experiment on SF-268 CNS. Also, the values for the growth in the experiment on SF-539 CNS, with UACC-257 melanoma and in the experiment on M14 melanoma were 105%, 99.9% and 98.6%, respectively.

For `CCC1(C)CC(CCNCc2ccccc2O)(c2ccc(C)cc2)CCO1` (stereo not given), the growth in the experiment with DU-145 prostate was 103%; in the experiment on K-562 leukemia it was 101%; with MALME-3M melanoma, 109%; in the experiment on MDA-MB-231 breast it was 106%; in the experiment on RXF 393 renal it was 111%; in the experiment on SF-268 CNS it was 105%. Also, the figures for the growth with SF-539 CNS, with UACC-257 melanoma and in the experiment with M14 melanoma were 99.1%, 107% and 104%, respectively.

For `O=C1CCC2(O)[C@@H]3Cc4ccc(O)c5c4[C@]2(CCN3Cc2ccoc2)C1O5` (stereo not given in full), the growth was 106% with DU-145 prostate; 93.9% in the experiment with K-562 leukemia; 96.7% in the experiment with MALME-3M melanoma; 106% with MDA-MB-231 breast; 116% in the experiment with RXF 393 renal; 108% in the experiment on SF-268 CNS. The growth was 97.8% in the experiment with SF-539 CNS, 103% in the experiment on UACC-257 melanoma and 100% with M14 melanoma.

`Nc1nc([Se])c2ncn(C3OC(CO)C(O)C3O)c2n1` (stereo not given): the growth in the experiment with DU-145 prostate was 39.9%; in the experiment with K-562 leukemia, 21.7%; with MALME-3M melanoma, 69.3%; in the experiment on MDA-MB-231 breast, 22%; in the experiment with SF-268 CNS it was 87%; with SF-295 CNS it was 42.6%. Also, the growth with SF-539 CNS is 81%; with UACC-257 melanoma, 83.8%; in the experiment on M14 melanoma, 40.6%.

Turning to `CN(C)C(=O)Oc1ccccc1`, the growth with DU-145 prostate is 108%; with K-562 leukemia it was 111%; in the experiment with MALME-3M melanoma, 109%; with MDA-MB-231 breast, 115%; in the experiment with RXF 393 renal it was 122%; in the experiment with SF-295 CNS it was 103%. In addition, the results for the growth with SF-539 CNS, in the experiment with UACC-257 melanoma and in the experiment on M14 melanoma were 93.7%, 98.9% and 103%, respectively.

Consider `C=CCc1cc2c(cc1OCC)OCO2`, for which the growth was 108% in the experiment with DU-145 prostate; 114% in the experiment with K-562 leukemia; 116% with MALME-3M melanoma; 110% in the experiment on MDA-MB-231 breast; 94.8% with SF-268 CNS; 93.6% in the experiment on SF-295 CNS. In addition, the growth is 99.1% in the experiment with SF-539 CNS, 105% in the experiment on UACC-257 melanoma and 92.9% in the experiment on M14 melanoma.

On to `COc1cc(C=C2c3ccccc3C(=O)c3ccccc32)ccc1OCCCCOc1cc2c(cc1OC)C(=O)N1CCCC1C=N2` (stereo not given), for which the growth with DU-145 prostate was -92.7% (active); in the experiment with K-562 leukemia it was -15.4% (active); in the experiment with MALME-3M melanoma, -28.8% (active); in the experiment on MDA-MB-231 breast it was -23.7% (active); with SF-268 CNS it was -59.9% (active); in the experiment on SF-295 CNS it was -42.2% (active). The growth was -70.9% (active) in the experiment on SF-539 CNS, -73.3% (active) in the experiment on UACC-257 melanoma and -66.7% (active) with M14 melanoma.

With `C[CH2][Sn]([Cl])([Cl])[CH2]C.Oc1ccccc1C=NCCN=Cc1ccccc1O`, the growth with DU-145 prostate was 111%; with K-562 leukemia it was 84.2%; with MALME-3M melanoma, 95.6%; in the experiment with MDA-MB-231 breast, 107%; in the experiment on RXF 393 renal it was 118%; in the experiment with SF-268 CNS, 106%. Also, the growth was 87.9% in the experiment on SF-539 CNS, 94.1% in the experiment on UACC-257 melanoma and 112% in the experiment with M14 melanoma.

In the case of `COC(=O)C1OC(Oc2ccc(N(CCCl)CCCl)cc2)C(OC(C)=O)C(OC(C)=O)C1OC(C)=O` (stereo not given), the growth was 104% in the experiment with DU-145 prostate; 94.6% with K-562 leukemia; 96.1% with MALME-3M melanoma; 88.5% in the experiment on MDA-MB-231 breast; 79.1% in the experiment with SF-268 CNS; 53.1% in the experiment with SF-295 CNS. For the same compound, the results for the growth in the experiment on SF-539 CNS, in the experiment on UACC-257 melanoma and in the experiment on M14 melanoma were 70.9%, 79.6% and 102%, respectively.

Take `CCCCCC1(CCBr)C(=O)NC(=O)NC1=O`: the growth in the experiment on DU-145 prostate was 109%; in the experiment with K-562 leukemia, 94.1%; in the experiment with MALME-3M melanoma it was 108%; in the experiment with MDA-MB-231 breast, 107%; in the experiment on RXF 393 renal, 107%; in the experiment with SF-539 CNS, 96.6%. Moreover, the growth with UACC-257 melanoma is 91%; with M14 melanoma, 112%.

For the compound `O=C(O)CNC(=O)C(Cl)(Cl)Cl`, the growth was 107% in the experiment with DU-145 prostate; 108% in the experiment on K-562 leukemia; 97.6% with MALME-3M melanoma; 103% with MDA-MB-231 breast; 92.1% with RXF 393 renal; 104% in the experiment with SF-268 CNS. Moreover, the growth in the experiment on SF-539 CNS was 103%; with UACC-257 melanoma, 88%; with M14 melanoma it was 107%.
